Source: PubChem BioAssay
Calls of active or inactive are those of the source. Unless noted, the rule behind the calls is not given here.

Key:
[1] = tested on: XIP peptide (Xip251-270) binding; assay: small-molecule binders of XIP peptide, primary screen, biochemical, small-molecule microarray, fluorescence 635/667 nm, 0.1 µg/mL protein (AID 1182); conditions: fluorescent protein binding, 635 nm, higher = more signal, called active from +8 up or from −8 down
[2] = tested on: XIP peptide (Xip251-270); assay: small-molecule binders of XIP peptide, primary screen, biochemical, small-molecule microarray, fluorescence 635/667 nm, 0.5 µg/mL protein (AID 1183); conditions: small-molecule microarray binding, fluorescence 635 nm; higher = more signal
[3] = Plasmodium falciparum growth inhibition, primary screen, strain 3D7, DAPI fluorescence, 100 nL (AID 1184);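 note: parasites grown inside human red blood cells in medium with human serum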; conditions: P. falciparum 3D7 growth, 3 d, higher = more signal
[4] = target: Homeobox protein Hox-A13 (Mus musculus) (UniProt Q62424); assay: inhibitors of HoxA13-DNA binding, primary screen, biochemical, fluorescence polarization, labeled oligonucleotide (AID 1185); conditions: 15 min, higher = more signal, called active from +8 up or from −8 down
[5] = inhibitors of hydroxyurea-induced Chk1 phosphorylation, primary screen, imaging, HeLa, phospho-Chk1 antibody, percent positive cells (AID 1186); conditions: hydroxyurea-induced phospho-Chk1 immunofluorescence imaging, higher = more signal
[6] = inhibitors of hydroxyurea-induced Chk1 phosphorylation, primary screen, imaging, HeLa, phospho-Chk1 nuclear intensity (AID 1187); conditions: hydroxyurea-induced phospho-Chk1 immunofluorescence imaging, higher = more signal

Chain of Homeobox protein Hox-A13 (Mus musculus) (Q62424 whole entry, looked up): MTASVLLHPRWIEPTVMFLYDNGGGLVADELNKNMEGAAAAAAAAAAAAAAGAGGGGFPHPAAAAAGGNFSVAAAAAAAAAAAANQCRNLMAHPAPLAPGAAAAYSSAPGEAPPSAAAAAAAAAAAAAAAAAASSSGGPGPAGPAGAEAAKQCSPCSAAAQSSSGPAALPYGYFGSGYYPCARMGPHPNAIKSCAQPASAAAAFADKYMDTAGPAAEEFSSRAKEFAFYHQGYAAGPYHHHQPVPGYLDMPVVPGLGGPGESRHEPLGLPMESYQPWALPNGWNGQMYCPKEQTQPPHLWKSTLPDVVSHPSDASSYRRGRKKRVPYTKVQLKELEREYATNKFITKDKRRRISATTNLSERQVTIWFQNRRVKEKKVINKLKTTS

SMILES	composite z-score [1]	composite z-score [2]	z-score [3]	z-score [4]	z-score [5]	z-score [6]
COc1ccccc1CN1C(=O)c2ccccc2[C@@H](C(=O)NC(C)C)[C@@H]1c1ccc(CO)cc1	0.0282 (inactive)	0.905	-0.425	-1.9 (inactive)	0.19 (inactive)	0.686 (inactive)
NC(=O)NCC#Cc1ccc2c(c1)[C@]1(C(=O)N2)[C@H](C(=O)O)[C@H]2C(=O)O[C@H](c3ccccc3)[C@H](c3ccccc3)N2[C@@H]1c1ccccc1OCCO	0.638 (inactive)	0.823	0.828	-5.72 (inactive)	-0.0005 (inactive)	0.287 (inactive)
[N-]=[N+]=NCc1ccccc1[C@H]1OC(c2ccc(OCCCO)cc2)=N[C@@]1(CCS(=O)(=O)c1ccccc1)C(N)=O	1 (inactive)	0.558	-1.09	-3.46 (inactive)	0.163 (inactive)	0.0372 (inactive)
O=C1NC(=O)C2C1C=CC(C(O)c1ccc(Br)cc1)N2Nc1ccccn1 (stereo unspecified)	0.623 (inactive)	0.883	0.284	-0.555 (inactive)	0.48 (inactive)	0.784 (inactive)
COCCOC(=O)N1C(=O)[C@@]2(c3ccccc31)[C@H](c1ccc(OCCO)cc1)N1[C@H](c3ccccc3)[C@H](c3ccccc3)OC(=O)[C@H]1[C@@H]2C(=O)Nc1nc2ccccc2s1	1.72 (inactive)	0.745	-0.365	0.0267 (inactive)	-0.0021 (inactive)	-0.178 (inactive)
Cc1c(NC(=O)/C(C#N)=C/C=C/c2ccc(N(C)C)cc2)c(=O)n(-c2ccccc2)n1C	1.41 (inactive)	0.7	-0.46	-13.8 (active)	0.348 (inactive)	0.996 (inactive)
C=C[C@H](COC(C)=O)NS(=O)(=O)c1ccc(Br)cc1	-0.111 (inactive)	0.238	0.463	-0.189 (inactive)	-0.655 (inactive)	-0.782 (inactive)
C=CCN1C(=O)[C@@]2(CCC(=O)OC(C)(C)C)N=C(c3ccc(OCCCO)cc3)O[C@H]2c2ccccc21	0.841 (inactive)	0.473	-1.95	-0.861 (inactive)	-0.239 (inactive)	-0.351 (inactive)
COCCOC(=O)N1C(=O)[C@@]2(c3ccccc31)[C@H](C(=O)N1CCN(c3ncccn3)CC1)[C@H]1C(=O)O[C@H](c3ccccc3)[C@H](c3ccccc3)N1[C@@H]2c1ccc(OCCO)cc1	0.707 (inactive)	0.791	-1.93	-0.387 (inactive)	0.065 (inactive)	0.182 (inactive)
C[C@H]1ON(c2ccc(C(=O)OC(C)(C)C)cc2)[C@@H](c2ccc(O)cc2)[C@@H]1C(=O)N1C(=O)OC[C@@H]1c1ccccc1	0.0197 (inactive)	0.446	-1.47	-4.21 (inactive)	0.148 (inactive)	0.062 (inactive)
COC(=O)C(CC#Cc1ccc2c(c1)[C@]1(C(=O)N2)[C@H](C(=O)O)[C@H]2C(=O)O[C@H](c3ccccc3)[C@H](c3ccccc3)N2[C@@H]1c1ccccc1OCCO)C(=O)OC	0.341 (inactive)	0.853	-2.06	-6.38 (inactive)	-0.244 (inactive)	-0.674 (inactive)
CO[C@H]1O[C@H](CO)[C@@H](OC(=O)Nc2ccc(Oc3ccccc3)cc2)[C@H](OC(=O)Nc2ccccc2-c2ccccc2)[C@@H]1OC(=O)Nc1ccccc1-c1ccccc1	0.356 (inactive)	0.759	-2.39	-1.71 (inactive)	-0.141 (inactive)	-0.148 (inactive)
COC(=O)[C@]1(CCS(=O)(=O)c2ccccc2)N=C(c2ccc(OCCCO)cc2)O[C@@H]1c1ccccc1CN=[N+]=[N-]	0.867 (inactive)	0.769	-2.2	-0.936 (inactive)	-0.375 (inactive)	-0.574 (inactive)
O=C(CCCCCCC(=O)Nc1ccccc1)N/N=C/c1ccccc1	-0.531 (inactive)	-0.57	1.01	0.458 (inactive)	-0.156 (inactive)	-0.425 (inactive)
COc1ccc([Si](C)(C)[C@H]2[C@H](CCn3cc([C@H](O)c4ccccc4)nn3)O[C@@]3(C(=O)N(Cc4cccc(N5C(=O)c6cccc7cccc5c67)c4)c4ccccc43)[C@@H]2C)cc1	0.75 (inactive)	0.141	-0.989	-2.01 (inactive)	0.169 (inactive)	-0.656 (inactive)
COc1cc(OC)c(C(O)C2C=CC3C(=O)N(c4ccccc4)C(=O)C3N2Nc2ccc(C#N)cc2)cc1Br (stereo unspecified)	3.12 (inactive)	0.796	-0.365	-3.36 (inactive)	-0.002 (inactive)	-0.795 (inactive)

SMILES	composite z-score [1]	composite z-score [2]	z-score [3]	z-score [4]	z-score [5]	z-score [6]
CC(C)CN1C(=O)[C@@]2(c3ccc([N+](=O)[O-])cc3)CC(=O)N(CC34CC5CC(CC(C5)C3)C4)[C@@H]2c2ccc(CO)cc21	0.141 (inactive)	-0.0737	-1.14	0.944 (inactive)	0.016 (inactive)	-0.164 (inactive)
CC=CC(O)C1C=CC2C(=O)N(C)C(=O)C2N1N1CCCCC1 (stereo unspecified)	0.102 (inactive)	0.759	0.884	-7.38 (inactive)	0.436 (inactive)	-0.297 (inactive)
CC[C@@H]1[C@H]2C3C(=O)N(CC)C(=O)C3CC(=O)[C@H]2[C@H](c2ccc(C)cc2)N1S(=O)(=O)c1ccc(C)cc1 (stereo partly specified)	0.117 (inactive)	0.643	-0.915	-4.84 (inactive)	0.2 (inactive)	-0.264 (inactive)
C=CC1c2cc(O)c(OC)cc2CCN1Cc1sc2ccccc2c1Cl (stereo unspecified)	0.51 (inactive)	0.618	-0.614	-2.71 (inactive)	0.326 (inactive)	-0.0459 (inactive)
CCN(CC)c1ccc(N2CC=CC34O[C@@H]5/C=C\CCC(C)OC(=O)C5[C@H]3C(=O)N(CCO)[C@@H]4C2=O)cc1 (stereo partly specified)	1.27 (inactive)	0.461	-1.23	-5.86 (inactive)	0.695 (inactive)	0.21 (inactive)
C=C(CCCC)C(=O)CC[C@@H](OC(=O)c1cccnc1)c1ccccc1OCCO	-0.451 (inactive)	-0.0138	-3.08	-3.61 (inactive)	-0.383 (inactive)	-0.227 (inactive)
COc1ccc(NN2C(C(O)c3ccco3)C=CC3C(=O)N(C4CCCCC4)C(=O)C32)cc1 (stereo unspecified)	0.902 (inactive)	0.68	-0.244	-3.76 (inactive)	-0.266 (inactive)	-0.504 (inactive)
CC(C)(C)OC(=O)CC[C@]1(C(=O)N2CCOCC2)N=C(c2ccc(OCCCO)cc2)O[C@H]1c1ccccc1	-0.0263 (inactive)	0.689	-0.29	-5.96 (inactive)	-0.443 (inactive)	-0.494 (inactive)
C=C(CCCC)C(=O)CC[C@@H](OC(=O)c1ccccc1-c1ccccc1C(=O)O)c1cccc(OCCO)c1	1.03 (inactive)	0.204	-2.46	-5.72 (inactive)	0.456 (inactive)	0.408 (inactive)
C=CCOC(=O)[C@@H]1[C@H]2C(=O)O[C@H](c3ccccc3)[C@H](c3ccccc3)N2[C@H](c2ccc(OCCOC(=O)[C@H]3C[C@H]4C(=O)N[C@@H](CCCC[N+](C)(C)C)C(=O)N4[C@H]3c3ccc(O)cc3)cc2)[C@@]12C(=O)Nc1ccc(I)cc12	0.708 (inactive)	0.873	-1.16	-0.103 (inactive)	-0.655 (inactive)	-0.636 (inactive)
[N-]=[N+]=NCc1ccccc1C[C@@]1(C(N)=O)N=C(c2ccc(OCCCO)cc2)O[C@@H]1c1ccccc1CN=[N+]=[N-]	0.145 (inactive)	0.0228	-1.91	-1.91 (inactive)	-0.228 (inactive)	-0.347 (inactive)
O=C(CS)NCCCCCCNC(=O)[C@H]1C[C@H]2C(=O)N[C@@H](Cc3ccccc3)C(=O)N2[C@H]1c1cccc(OCCO)c1	0.168 (inactive)	0.825	0.107	-1.03 (inactive)	-0.0078 (inactive)	0.671 (inactive)
CCOC(=O)[C@H]1C/C=C/C[C@H](C(=O)OCC)C(=O)O[C@H]2[C@@H](OC)O[C@H](CO)[C@@H](OC(=O)Nc3ccc(OC)cc3)[C@@H]2OC1=O	0.568 (inactive)	0.601	-1.71	-0.589 (inactive)	0.178 (inactive)	0.395 (inactive)
COc1cc2c(cc1OC)CN(C(=O)[C@H]1[C@@H]3C(=O)O[C@@H](c4ccccc4)[C@@H](c4ccccc4)N3[C@@H](c3ccc(OCCO)cc3)[C@]13C(=O)Nc1ccc(C#CC4(O)CCCCCC4)cc13)CC2	0.63 (inactive)	0.803	-1.88	2.98 (inactive)	-0.647 (inactive)	-1.2 (inactive)
COc1cc(CO)cc(I)c1O[C@H]1C=C(C(=O)NCCO)C[C@@H](N(Cc2ccc(F)cc2)C(=O)C2CCCO2)[C@@H]1O (stereo partly specified)	-0.192 (inactive)	-0.318	0.463	-4.27 (inactive)	0.36 (inactive)	0.824 (inactive)
